High-throughput results deposited in PubChem by National Center for Advancing Translational Sciences (NCATS).
IP6K1 inh: inhibitors of human IP6K1; AID 1645851; activity change, % (series mostly up to about 58 µM); Q92551; IP6K1 kinase, ADP-Glo luminescence, 2 h; active compounds read low; 0.81% of 140,000 active; in the data active means activity change below about -25%
Target sequence (Q92551 whole entry, looked up): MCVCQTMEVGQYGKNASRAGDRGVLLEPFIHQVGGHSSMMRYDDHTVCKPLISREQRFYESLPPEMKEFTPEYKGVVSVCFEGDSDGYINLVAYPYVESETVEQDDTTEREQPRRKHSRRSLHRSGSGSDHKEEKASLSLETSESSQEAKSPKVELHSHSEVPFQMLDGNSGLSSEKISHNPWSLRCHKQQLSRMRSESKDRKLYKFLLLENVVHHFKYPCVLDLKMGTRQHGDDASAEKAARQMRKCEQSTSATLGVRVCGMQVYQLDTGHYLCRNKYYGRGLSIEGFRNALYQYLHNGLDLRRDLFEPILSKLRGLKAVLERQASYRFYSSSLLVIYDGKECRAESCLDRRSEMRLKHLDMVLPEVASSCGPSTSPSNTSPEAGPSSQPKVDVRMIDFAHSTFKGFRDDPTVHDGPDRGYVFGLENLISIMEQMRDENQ
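ADP-Glo luminescence measures ADP made by human IP6K1 during a 2 h RT reaction with ATP/IP6 (mix at 1.3 mM/130 uM); top library doses 57.5 and 19.1 uM final.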
KDM5B inh: blocks human KDM5B histone demethylase activity; Q9UGL1; AID 1347165; Potency, µM (doses to about 57.7 µM), usual class: inhibitors; 2.6% of 220,000 active; KDM5B demethylase, FDH-coupled NADH fluorescence (FDH is formaldehyde dehydrogenase); further: nearly all actives have a fitted effect of over 70% in size
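Measured: NADH fluorescence change, 30 min, RT. System: KDM5BΔAP 200 nM final, H3K4me3 peptide, α-KG, Fe(II), ascorbate, NAD⁺ plus FDH, pH 7.5 HEPES. Compounds: titrated, 10 min pre-incubation with enzyme.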
Large screens that a line does not name were inactive. Rows were chosen to be rich in hits. Some 2.7% of all compounds tested hit in one or more screens of this group.

CC1(COc2ccccc2)COc2ccc(C(=O)NCc3ccc4c(c3)OCO4)cc2N1 (configuration not stated)	KDM5B inh inconclusive
CC(C)NC(=O)c1nc(C(C)(C)C)c2cnccn12	KDM5B inh 126µM
Cc1ccc(C(=O)N2CCC(Oc3ncccc3C(=O)N3CCCCC3)C2)cc1C (configuration not stated)	KDM5B inh 28.2µM
Cc1cc(F)ccc1NC(=O)c1nn(-c2ccccc2)c(=O)c2ccccc12	none (no result: IP6K1 inh)
COc1ccc(-c2cc(C(=O)N3CCOCC3)c3c(C4CCCN4)nn(C)c3n2)cc1 (configuration not stated)	KDM5B inh inconclusive
Cc1cc2cc(-c3c(C)noc3C)nc(-c3cccc([S+](C)(=O)[O-])c3)c2o1	KDM5B inh 31.6µM
Cn1nc(C(=O)Nc2ccnn2Cc2ccc(Br)cc2)c2ccccc2c1=O	none (no result: IP6K1 inh)
COCCn1cnc2ccc(-c3cccc(C(F)(F)F)c3)nc2c1=O	none
O=C(c1ccc(-c2ccc(N3CCCCC3)nc2)cc1)N1CCCC1	KDM5B inh 28.2µM
CN1Cc2ccc(NCc3ccccc3)nc2C(C)(C(=O)NCc2cccnc2)C1 (configuration not stated)	KDM5B inh inconclusive
Cc1ccccc1-c1cnc2[nH]cc(CC(=O)Nc3ccccn3)c2c1	KDM5B inh inconclusive
CC(=O)N1CC[C@H](c2nc3cc(F)ccc3o2)C1	none
COC(=O)CCCNC(=O)c1ccccc1CSc1nc2ccccc2o1	none (no result: IP6K1 inh)
CCOc1cc(COC(=O)c2ccc(S(=O)(=O)N3CCCC3)cc2)ccc1OC(F)F	none (no result: IP6K1 inh)
CC(C(=O)N1CCC2(CC1)N(Cc1ccccc1)C(=O)CS2(=O)=O)c1ccccc1 (configuration not stated)	none (no result: KDM5B inh)
COc1ccc(NC(=O)C2(C)CCc3cnc(NCc4ccccc4)nc32)cn1 (configuration not stated)	KDM5B inh 40µM
CCn1nccc1C(=O)N1CCC2(CC1)CCC(O)(CN(C)C)CC2	KDM5B inh 20µM
N#Cc1cccc(-c2n[nH]c3c2CC(=O)N(Cc2ccccn2)C3)c1	KDM5B inh 35µM
COc1ncccc1-c1cnc2[nH]cc(CC(=O)NC(C)C)c2c1	KDM5B inh 32µM
CCn1nc(C(=O)OCC(=O)N2CCCc3ccccc32)c2ccccc2c1=O	none (no result: IP6K1 inh)
COc1ccc(-c2nc(-c3nnn4c3COC(c3ccccc3Cl)C4)no2)cc1 (configuration not stated)	none
CCc1c(C)nn(CC(=O)NC2CCCN(c3ncccn3)C2)c1C (configuration not stated)	KDM5B inh 20µM
COc1ccc(-c2ccnc3nc(C(C)C)nn23)c(F)c1	none
O=[S+]([O-])(Nc1cc(C2CC2)nn1-c1ccccc1)c1ccccc1	none (no result: KDM5B inh)
CN(C)c1ccc(-c2nc(-c3nnn4c3COC(c3ccccc3Cl)C4)no2)cc1 (configuration not stated)	KDM5B inh 25.1µM
COCc1nnc2n1CCC(NC(=O)c1ccc3cc[nH]c3c1)CC2 (configuration not stated)	KDM5B inh 28µM
CC(C)(C)C1CCCCC1NC(=O)c1ccc(Cl)nc1 (configuration not stated)	none (no result: IP6K1 inh)
COCCn1cnc2ccc(-c3ccc4c(c3)OCO4)nc2c1=O	none
CN1CC(=O)N(C2CCCNCC2)Cc2c1ncnc2N1CCN(c2ccccn2)CC1 (configuration not stated)	KDM5B inh 79µM
N#Cc1c(NC(=O)CSc2ncnc3ccccc23)sc2c1CCC2	none (no result: IP6K1 inh)
CC1CCN(CCNC(=O)c2cc3cn(C(C)C)cc3s2)CC1	KDM5B inh 14µM
CCc1noc(-c2ccn3c(CNC(=O)c4cccc(OC)c4)nnc3c2)n1	KDM5B inh 28.2µM
CCOC(=O)c1sc2nc(C(C)N3CCOCC3)[nH]c(=O)c2c1C (configuration not stated)	none (no result: IP6K1 inh)
COc1cccc(-c2nnc(SCC(=O)Nc3ccccc3C#N)n2-c2ccccc2)c1	none (no result: IP6K1 inh)
COc1ccc(CCC(=O)N2CCCC(Cc3noc(-c4ccccc4)n3)C2)cc1 (configuration not stated)	none
CN(C)C[C@@H]1CN(c2ncccn2)C[C@H]1NC(=O)COc1ccc(F)cc1	KDM5B inh inconclusive
O=C(O)CCC(NC(=O)Cc1ccc2ccccc2c1)C(=O)O (configuration not stated)	none (no result: IP6K1 inh)
CNC(=O)c1cccn2cncc12	KDM5B inh inconclusive
CCc1noc(-c2ccn3c(CNC(=O)c4ccccn4)nnc3c2)n1	none
O=C(c1ccc2c(c1)OCO2)N1CCCN(c2ccnc3ccnn23)CC1	none (no result: KDM5B inh)
Cc1ccc2c(c1)OC(c1ccc3c(c1)OCCO3)CC2=O (configuration not stated)	none (no result: IP6K1 inh)
COc1ccc(C(C)NC(=O)c2cc(NC(C)=O)cc3nc(C)ccc23)cc1 (configuration not stated)	KDM5B inh inconclusive
N#Cc1cccc(NC(=O)N[C@H]2CO[C@H]3[C@@H]2OC[C@@H]3Nc2nccc(-c3cccc(F)c3)n2)c1	KDM5B inh inconclusive
CN(C)c1cccc(-c2nc(-c3nnn4c3COC(c3ccccc3Cl)C4)no2)c1 (configuration not stated)	none
